Results from PubChem BioAssay (NCATS).
Records with an inconclusive call do not appear. The source made the active and inactive calls. Unless noted, calls come from the whole dose curve; as a rule, active = well fitted curve in the direction sought with a large enough effect; inconclusive = small, poorly fitted or top-dose-only effect, or another doubt; inactive = no such curve, though single readings can be large; an effect the other way counts as inactive or inconclusive.

Legend:
[1] = MultiTox-Fluor Cytotoxicity Assay - LYMP1-003 - Dead Cells (AID 961); note: nearly all actives have a fitted effect of over 70% in size
How it was run: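 LYMP1-003 lymphoblastoid, 2500 cells/well, 5 hr settle then 16 hr cpd at 37 C; MultiTox-Fluor reagent 60 min RT; Ex/Em 485/520 dead-cell signal; norm. DMSO = 0%, 15 uM tetraoctylammonium bromide = 100%; Hill AC50.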

[2] = Cell Viability - LYMP1-003 - Assay at 24 hr (AID 963); note: potency is the fitted concentration of half-maximal effect
How it was run: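 Cells seeded at 2500/well, 5 hr at 37 C; compounds added; 24 hr at 37 C; CellTiter-Glo added, 30 min room temperature; luminescence read. Decrease in ATP taken as cytotoxicity, AC50 from Hill modelling.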

[3] = Cell Viability - LYMP1-003 - Assay at 40 hr (AID 964); note: potency is the fitted concentration of half-maximal effect; nearly all actives have a fitted effect of over 60% in size
How it was run: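 Cells were seeded at 2500 per well and incubated 5 hr at 37 C. Compounds were added across a concentration series and left 40 hr at 37 C. CellTiter-Glo was added for 30 min at room temperature before luminescence reading.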

[4] = Cell Viability - LYMP2-003 (AID 965);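 note: potency is the fitted concentration of half-maximal effect; cells exposed to compounds for 24 h before reading; nearly all actives have a fitted effect of over 50% in size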
How it was run: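 Seed 2500 lymphoblastoid cells/well; incubate 5 hr, 37 C; add compounds; incubate 24 hr, 37 C; add CellTiter-Glo, 30 min RT; read luminescence. AC50 from Hill fit.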

[5] = Cell Viability - LYMP2-004 (AID 966); note: potency is the fitted concentration of half-maximal effect; nearly all actives have a fitted effect of over 65% in size
How it was run: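 Cells seeded 2500/well, rested 5 hr at 37 C, dosed across a concentration series, incubated 24 hr at 37 C, then CellTiter-Glo added for 30 min at room temperature and luminescence read. Hill fitting gave AC50.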

[6] = Cell Viability - LYMP2-009 (AID 968); note: potency is the fitted concentration of half-maximal effect; nearly all actives have a fitted effect of over 55% in size
[7] = Cell Viability - LYMP2-011 (AID 969); note: potency is the fitted concentration of half-maximal effect; nearly all actives have a fitted effect of over 60% in size
How it was run: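 2500 cells/well, 5 hr 37 C; compound added, 24 hr 37 C; CellTiter-Glo 30 min RT; luminescence. qHTS concentration-response, Hill-equation AC50. Tetraoctylammonium bromide positive control.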

[8] = Cell Viability - LYMP2-013 (AID 970); note: potency is the fitted concentration of half-maximal effect; nearly all actives have a fitted effect of over 55% in size
How it was run: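 qHTS; 2500 lymphoblastoid cells/well; 5 hr 37 C settle; cpd 24 hr 37 C; CellTiter-Glo, 30 min RT; luminescence. AC50 = Hill fit.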

[9] = Cell Viability - LYMP2-015 (AID 971); note: potency is the fitted concentration of half-maximal effect; nearly all actives have a fitted effect of over 55% in size
How it was run: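 Luminescent ATP read-out (CellTiter-Glo) served as the viability measure after lymphoblastoid cells were exposed to compounds for 24 hours at 37 C. Concentration-response data were fitted with the Hill equation to give AC50.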

[10] = Cell Viability - LYMP2-017 (AID 972); note: potency is the fitted concentration of half-maximal effect; nearly all actives have a fitted effect of over 55% in size
How it was run: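 2500 cells/well, 5 h 37 C; cpd 24 h 37 C in complete medium; CellTiter-Glo, 30 min RT; luminescence (ATP). AC50 via Hill fit, qHTS.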

[11] = Cell Viability - LYMP2-019 (AID 973)
How it was run: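 Luminescent ATP read-out (CellTiter-Glo, 30 min room temperature) served as the viability measure after 24 hr treatment of lymphoblastoid cells at 37 C. Concentration-response data were fitted to the Hill equation for AC50.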

[12] = Cell Viability - LYMP2-021 (AID 974)
How it was run: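 Plate 2500 lymphoblastoid cells per well and incubate 5 hr at 37 C. Add compounds over a concentration range and incubate 24 hr at 37 C. Add CellTiter-Glo, wait 30 min at room temperature, read luminescence.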

[13] = Cell Viability - LYMP2-023 (AID 975)
How it was run: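 2500 cells/well, 5 hr 37 C; cpd 24 hr 37 C; CellTiter-Glo, 30 min RT; luminescence. qHTS conc-response, Hill fit -> AC50. Pos ctrl tetraoctylammonium bromide.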

[14] = Cell Viability - LYMP2-025 (AID 976); note: potency is the fitted concentration of half-maximal effect
How it was run: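 Seed 2500 LYMP2-025 cells/well; 5 hr at 37 C; add compound; 24 hr at 37 C; add CellTiter-Glo; 30 min RT; read luminescence. AC50 from Hill-modelled concentration-response.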

[15] = Cell Viability - LYMP2-002 (AID 977); note: potency is the fitted concentration of half-maximal effect
How it was run: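 Luminescent ATP readout (CellTiter-Glo, 30 min room temperature) after 24 h compound exposure at 37 C of a human lymphoblastoid line, 2500 cells/well. AC50 values derived by standard Hill fitting of qHTS concentration-response data.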

[16] = Cell Viability - LYMP2-007 (AID 979);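 note: potency is the fitted concentration of half-maximal effect; cells exposed to compound for 24 h before reading; nearly all actives have a fitted effect of over 60% in size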
How it was run: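 Luminescent ATP signal (CellTiter-Glo) serves as the viability read-out after 24 hr compound treatment of lymphoblastoid cells in complete medium at 37 C. Concentration-response data were fitted to the Hill equation to give AC50 values.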

[17] = Cell Viability - LYMP2-008 (AID 980); note: potency is the fitted concentration of half-maximal effect; nearly all actives have a fitted effect of over 60% in size
How it was run: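 qHTS, human lymphoblastoid line, 2500 cells/well; 5 hr preincubation, 24 hr compound, 37 C. CellTiter-Glo ATP luminescence. AC50 via Hill equation. Tetraoctylammonium bromide positive control.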

[18] = Cell Viability - LYMP2-010 (AID 981)
How it was run: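 Luminescent ATP signal (CellTiter-Glo) served as the viability read-out. Cells of the human lymphoblastoid line were treated with compound over a concentration range for 24 hours at 37 C, and AC50 values came from Hill-equation modeling.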

[19] = Cell Viability - LYMP2-012 (AID 982)
[20] = Cell Viability - LYMP2-014 (AID 983); note: potency is the fitted concentration of half-maximal effect; nearly all actives have a fitted effect of over 50% in size
How it was run: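 Luminescent ATP signal (CellTiter-Glo, 30 min at room temperature) serves as the viability read-out after 24 hr compound exposure at 37 C. Cells were seeded at 2500 per well and settled 5 hr beforehand.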

[21] = Cell Viability - LYMP2-016 (AID 984)
How it was run: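 Cells were seeded at 2500 per well and rested 5 hr before a 24 hr compound exposure at 37 C. Viability was then gauged as cellular ATP by luciferase luminescence, with AC50 values fitted to the Hill equation.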

[22] = Cell Viability - LYMP2-018 (AID 985); note: potency is the fitted concentration of half-maximal effect; nearly all actives have a fitted effect of over 50% in size
How it was run: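 Luminescent ATP signal (CellTiter-Glo, read after 30 min at room temperature) reports viable cells after 24 hr compound treatment at 37 C. Concentration-response data were fitted to the standard Hill equation for AC50.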

[23] = Cell Viability - LYMP2-022 (AID 987)
How it was run: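 qHTS: human lymphoblastoid cells 2500/well; 5 hr 37 C; cpd added; 24 hr 37 C; CellTiter-Glo, 30 min RT; luminescence. AC50 via Hill fit; tetraoctylammonium bromide positive ctrl.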

[24] = Cell Viability - LYMP2-024 (AID 988)
How it was run: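 Steps: seed 2500 cells/well, 5 hr 37 C; add compound, 24 hr 37 C; add CellTiter-Glo, 30 min room temperature; read luminescence. AC50 derived by Hill modelling of concentration-dependent ATP loss.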

[25] = Cell Viability - LYMP2-026 (AID 989); note: potency is the fitted concentration of half-maximal effect; nearly all actives have a fitted effect of over 50% in size
How it was run: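 Luminescent ATP signal (CellTiter-Glo, 30 min room temperature) measures viable lymphoblastoid cells after 24 hr compound treatment at 37 C. Decreased ATP reflects acute toxicity; AC50 values come from Hill-equation modeling.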

[26] = Cell Viability - LYMP1-002 - Assay at 24 hr (AID 993); note: potency is the fitted concentration of half-maximal effect
How it was run: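 Cells plated 2500/well, 5 hr 37 C; compounds added, 24 hr 37 C; CellTiter-Glo added, 30 min RT; luminescence read. Tetraoctylammonium bromide positive control. Hill-equation AC50.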

[27] = Cell Viability - LYMP1-002 - Assay at 40 hr (AID 994)
How it was run: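 Luminescent ATP signal served as the viability readout, with decreases taken as toxicity. Cells were treated with compounds across a concentration range for 40 hours at 37 C, and AC50 values came from standard Hill modeling.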

[28] = qHTS assay for small molecule agonists of the antioxidant response element (ARE) signaling pathway (AID 651741; active = well fitted activation curve with a large enough effect in the signal ratio; the % refers to the signal ratio; note: potency is the fitted concentration of half-maximal effect)
How it was run: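 Compounds in DMSO are pinned onto HepG2 ARE-bla cells (2,000/well) that were preincubated 5 h; plates stay 16 h at 37 C, then beta-lactamase activity is detected with LiveBLAzer B/G substrate by fluorescence.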

[29] = qHTS assay for small molecule activators of the p53 signaling pathway (AID 651743; active = well fitted activation curve with a large enough effect in the signal ratio, not every such curve was filed as active; the % refers to the signal ratio; note: series mostly up to about 92 µM; % of control where 0% means no effect); conditions: HCT-116 p53RE-bla, beta-lactamase FRET ratio, 16 h; activation: active compounds read high
How it was run: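 Cell-based beta-lactamase reporter (p53 response elements, HCT-116 background). After a 5-hour preincubation, cells received compound for 16 hours at 37 C; substrate development ran 2 hours at room temperature.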

[30] = qHTS assay for small molecule disruptors of the mitochondrial membrane potential - 1 hr assay (AID 651754; calls by dose curve; note: potency is the fitted concentration of half-maximal effect; nearly all actives have a fitted effect of over 35% in size)
How it was run: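 HepG2, 2,000 cells/well, overnight attachment; cpd or DMSO 1 hr, 37C/5% CO2; Mito-MPS dye 30 min, 37C; fluorescence monomer (490/535) and aggregate (540/590).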

[31] = qHTS assay for small molecule disruptors of the mitochondrial membrane potential - 5 hr assay (AID 651755; calls by dose curve; note: potency is the fitted concentration of half-maximal effect; nearly all actives have a fitted effect of over 40% in size)
How it was run: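 HepG2 cells, attached overnight at 37C, were exposed to compound or DMSO for 5 hr at 37C, 5% CO2. Mito-MPS dye was then added for 30 min, and fluorescence read at 490/535 nm (monomers) and 540/590 nm (aggregates).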

[32] = qHTS assay for environmental chemicals that activate the Aryl hydrocarbon Receptor (AhR) signaling pathway (AID 651777); conditions: 1A2-DRE human hepatoma cells, luciferase, 24 h; activation: active compounds read high; note: % of control where 0% means no effect; nearly all actives have a fitted effect of over 15% in size
How it was run: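 Luminescence (One-Glo, 30 min, room temperature) reports AhR-driven luciferase in stably transfected human hepatoma cells bearing DRE and CYP1A2 promoter. Cells (1,200/well) were treated with compound for 24 hr at 37 C in qHTS format.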

[33] = molecular target: Peroxisome proliferator-activated receptor alpha (Homo sapiens) (UniProt Q07869); assay: qHTS assay for small molecule agonists of the peroxisome proliferator-activated receptor alpha (PPARalpha) signaling pathway (AID 651778); conditions: PathHunter PPARalpha complementation, chemiluminescence, 6 h; max response: active compounds read high; note: % of control where 0% means no effect
Chain of Peroxisome proliferator-activated receptor alpha (Homo sapiens) (Q07869 whole entry, looked up): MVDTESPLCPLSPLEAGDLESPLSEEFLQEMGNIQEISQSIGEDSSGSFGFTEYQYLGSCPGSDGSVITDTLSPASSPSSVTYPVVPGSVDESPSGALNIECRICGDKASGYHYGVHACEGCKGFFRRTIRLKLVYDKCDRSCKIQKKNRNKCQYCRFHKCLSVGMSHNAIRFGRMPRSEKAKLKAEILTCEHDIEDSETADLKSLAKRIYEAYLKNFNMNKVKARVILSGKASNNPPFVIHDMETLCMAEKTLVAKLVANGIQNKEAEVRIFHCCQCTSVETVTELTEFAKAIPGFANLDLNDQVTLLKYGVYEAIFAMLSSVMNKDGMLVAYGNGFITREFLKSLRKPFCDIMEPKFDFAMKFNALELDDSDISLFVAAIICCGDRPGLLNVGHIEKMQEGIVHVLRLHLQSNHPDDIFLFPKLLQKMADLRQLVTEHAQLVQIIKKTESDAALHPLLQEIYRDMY
How it was run: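 Cells plated at 2,000/well and held overnight at 37 C, 5% CO2, then compound added by pin tool for 6 hr; after PathHunter detection reagent and 60 min at room temperature, chemiluminescence from enzyme complementation was read.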

[34] = molecular target: Nuclear receptor ROR-gamma (Homo sapiens) (UniProt P51449); assay: qHTS assay for small molecule antagonists of the retinoid-related orphan receptor gamma (ROR-gamma) signaling pathway (AID 651802)
Chain of Nuclear receptor ROR-gamma (Homo sapiens) (P51449 whole entry, looked up): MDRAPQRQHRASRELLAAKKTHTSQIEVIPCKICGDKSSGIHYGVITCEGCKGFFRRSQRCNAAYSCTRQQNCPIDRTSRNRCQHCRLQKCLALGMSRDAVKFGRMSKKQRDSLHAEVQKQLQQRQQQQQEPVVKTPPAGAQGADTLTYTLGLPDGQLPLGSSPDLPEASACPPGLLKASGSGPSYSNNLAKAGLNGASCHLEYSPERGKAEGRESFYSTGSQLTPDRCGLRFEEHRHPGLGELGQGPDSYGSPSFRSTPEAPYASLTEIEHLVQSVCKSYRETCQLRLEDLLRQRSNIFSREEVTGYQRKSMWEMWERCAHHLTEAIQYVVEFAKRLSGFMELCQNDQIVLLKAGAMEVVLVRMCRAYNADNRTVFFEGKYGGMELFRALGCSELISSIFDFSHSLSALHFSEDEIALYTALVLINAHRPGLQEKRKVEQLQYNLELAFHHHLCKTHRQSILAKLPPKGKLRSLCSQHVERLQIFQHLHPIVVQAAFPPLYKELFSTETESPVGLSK
How it was run: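 CHO, TET-inducible ROR + RORE-LUC reporter, 1536-well qHTS. Compound pinned, doxycycline added, 16hr 37C/5% CO2. ONE-Glo, 30 min RT, luminescence; signal drop scored as antagonism.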

[35] = qHTS assay for small molecule agonists of the antioxidant response element (ARE) signaling pathway measured by Nrf2-dependant transcriptional activity (AID 720636; active = well fitted curve in the direction sought with a large enough effect in the repeat runs; an effect the other way counts as inactive or inconclusive; note: % of control where 0% means no effect)
How it was run: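 Nrf2-dependent transcription read as ONE-Glo luciferase signal from ARE-luc HepG2 reporter cells after 16 hr compound treatment at 37 C, 5% CO2, in assay medium with 1% dialyzed FBS.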

[36] = qHTS assay for small molecule antagonists of the retinoid-related orphan receptor gamma (ROR-gamma) signaling pathway - cell viability counter screen (AID 720652; active = well fitted curve in the direction sought with a large enough effect in the repeat runs; an effect the other way counts as inactive or inconclusive;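 note: potency is the fitted concentration of half-maximal effect; compound exposure lasted 16 hr before ATP read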)
How it was run: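 Luminescence from CellTiter-Glo after 30 min at room temperature reported cellular ATP as the cytotoxicity measure. Cells were the CHO reporter line with doxycycline-induced ROR-gamma expression, exposed to compound for 16 hr at 37 C.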

[37] = qHTS assay for cell viability of HEK293 cells (AID 743288); conditions: ATP luminescence (CellTiter-Glo), 18 h; max response: active compounds read low
How it was run: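 HEK293 parental, 2,000 cells/well; ≥5 h pre-incubation 37 C; pintool compound addition; 18 h, 37 C; CellTiter-Glo 30 min RT; luminescence read.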

[38] = qHTS assay for small molecule activators of the human pregnane X receptor (PXR) signaling pathway (AID 720659; call rule not given here; note: 0% is about no effect)

N=C1C=CC(=C(c2ccc(N)cc2)c2ccc(N)cc2)C=C1
inactive: Potency [1] | activation [29] 11.1% | activation [32] 3.01% | max response [33] -9.83% | Potency [35] | outcome [38]
active: Potency [2] 15.8 µM | Potency [3] 12.6 µM | Potency [4] 15.8 µM | Potency [5] 12.6 µM | Potency [6] 7.94 µM | Potency [7] 7.94 µM | Potency [8] 12.6 µM | Potency [9] 10 µM | Potency [10] 12.6 µM | Potency [11] 7.94 µM | Potency [12] 7.94 µM | Potency [13] 10 µM | Potency [14] 10 µM | Potency [15] 7.94 µM | Potency [16] 7.94 µM | Potency [17] 7.94 µM | Potency [18] 7.94 µM | Potency [19] 7.94 µM | Potency [20] 7.94 µM | Potency [21] 7.94 µM | Potency [22] 7.94 µM | Potency [23] 3.16 µM | Potency [24] 7.94 µM | Potency [25] 7.94 µM | Potency [26] 12.6 µM | Potency [27] 15.8 µM | Potency [28] 42.2 µM | Potency [30] 1.33 µM | Potency [31] 0.531 µM | Potency [34] 6.68 µM | Potency [36] 18.8 µM | Potency [37] 31.6 µM
